Results: PubChem BioAssay AID687 (PCMD, 2007)
Screen size: about 33,000 compounds; about 95 (0.3%) were called active.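 The calls were made as follows: active = inhibition above 40% in the primary screen; inactive = the rest.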 The sample as a whole holds a higher share of actives than the screen did.

The molecules below were run against Coagulation factor XI (Homo sapiens) (UniProt P03951) (assay: human FXIa protease inhibitors, primary screen, biochemical, single compound per well (AID 687;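 also: 0% = enzyme without compound and 100% = blank wells lacking enzyme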)). Settings: purified human FXIa, fluorogenic AMC substrate cleavage; at 10 µM; active compounds read high.
Chain of Coagulation factor XI (Homo sapiens) (P03951 19-387 limits assumed): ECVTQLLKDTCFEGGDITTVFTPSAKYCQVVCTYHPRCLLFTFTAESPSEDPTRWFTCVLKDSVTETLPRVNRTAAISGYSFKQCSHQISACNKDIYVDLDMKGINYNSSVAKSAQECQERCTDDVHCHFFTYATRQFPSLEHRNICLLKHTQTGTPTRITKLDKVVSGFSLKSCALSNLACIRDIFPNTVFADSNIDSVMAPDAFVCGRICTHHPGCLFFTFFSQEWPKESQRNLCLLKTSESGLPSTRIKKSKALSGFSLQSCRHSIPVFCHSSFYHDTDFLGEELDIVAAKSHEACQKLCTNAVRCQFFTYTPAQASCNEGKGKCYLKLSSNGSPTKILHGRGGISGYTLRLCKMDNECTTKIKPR
Chain of Coagulation factor XI (Homo sapiens) (P03951 388-625 limits assumed): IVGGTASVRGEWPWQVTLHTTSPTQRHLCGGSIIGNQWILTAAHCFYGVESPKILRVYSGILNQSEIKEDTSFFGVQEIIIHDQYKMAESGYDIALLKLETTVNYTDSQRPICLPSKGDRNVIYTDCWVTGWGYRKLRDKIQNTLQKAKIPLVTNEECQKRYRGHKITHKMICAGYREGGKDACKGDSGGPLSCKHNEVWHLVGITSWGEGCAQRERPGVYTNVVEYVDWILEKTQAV

Compound | inhibition
CCOc1ccc(-c2nc(C)sc2CC(=O)O)cc1 | -1.47% (inactive)
CCOc1ccc(C(=O)Nc2ccncc2)cc1 | -1.05% (inactive)
CCOC(=O)c1cnc2sccn2c1=O | 6.51% (inactive)
CC1(C)N=C(c2ccccn2)C(C)(C)N1O | -1.83% (inactive)
O=C(CN1CCN(C(=O)c2ccco2)CC1)Nc1ccc2c(c1)OCO2 | -13.2% (inactive)
CC(NC(=O)Nc1ccccc1)c1ccccc1 (centres undefined) | -3.02% (inactive)
CCOc1ccccc1NC(=O)Nc1cc(OC)ccc1OC | -0.13% (inactive)
CCCC(=O)C1CCN(Cc2ccccc2)CC1 | 9.51% (inactive)
CCOc1ccc(NC(=O)CCS(=O)(=O)c2ccc3c(c2)CCCN3C(=O)CC)cc1 | 19.3% (inactive)
CC(C)C(c1nnnn1Cc1ccccc1)N1CCC(C(N)=O)CC1 (centres undefined) | 3.2% (inactive)
O=C(CSCc1ccccc1)N1CCc2ccccc21 | 1.56% (inactive)
Cc1cc(=O)oc2ccc(OCC(=O)O)cc12 | -9.94% (inactive)
O=C(O)CSCc1ccc(C(=O)O)o1 | 0.52% (inactive)
C/C(=N\NS(=O)(=O)c1ccc(Br)cc1)c1cccs1 | 7.3% (inactive)
CC1CCCCC1NC(=O)C1CCCN1S(=O)(=O)c1cccc2nsnc12 (centres undefined) | 7.4% (inactive)
COc1ccc(O)c(C(=O)c2cnc3onc(C(C)C)c3c2)c1 | -2.11% (inactive)
O=C(CN1CCSCC1)N/N=C/c1ccc(F)cc1 | -8.31% (inactive)
CCOC(=O)N1CCN(Cc2nc(N)nc(Nc3ccc(C)cc3)n2)CC1 | 17.1% (inactive)
CCOc1ccc(S(=O)(=O)N2CCCCCC2)c2ccccc12 | -9.47% (inactive)
COc1ccc(-c2nnc(SCC(=O)c3ccc4c(c3)OCCO4)o2)cc1 | -2.7% (inactive)
COc1ccccc1N(C(=O)Cn1nnc2ccccc21)C(C(=O)NCc1ccco1)c1ccc(C)o1 (centres undefined) | -1.36% (inactive)
COc1cccc(OC)c1C(=O)Nc1ccc(N2CCCCC2)cc1 | 4.14% (inactive)
COc1ccc(N2CCN(C(=O)CCc3nc(-c4ccc(C)cc4)no3)CC2)cc1 | 8.76% (inactive)
OCCN1CCOCCOCCN(CCO)CCN(CCO)CC1 | 29.9% (inactive)
O=c1[nH][nH]c(C(F)(F)F)c1C=NCc1ccccc1Cl | -12.4% (inactive)

Compound | inhibition
Nn1c(SCC(=O)NC2CCCC2)nnc1-c1ccccc1F | -0.95% (inactive)
COc1ccc(N2CCN(C(=O)CNC(=O)c3ccc(C(C)(C)C)cc3)CC2)cc1 | 0.23% (inactive)
COc1ccc(C(=O)NNC(=O)c2cnccn2)cc1[N+](=O)[O-] | -1.41% (inactive)
CCn1c(SCC(=O)Nc2ccc(OC)c(OC)c2)nnc1-c1c[nH]c2ccccc12 | 7.43% (inactive)
O=C(O)CCN=C1CCc2ccccc2N1 | 5.95% (inactive)
O=C(CCn1c(SCC(=O)c2ccccc2)nc2ccccc2c1=O)NCc1ccc(F)cc1 | -1.87% (inactive)
COCCn1c(=S)[nH]c2cc(C(=O)NCCc3ccc(OC)c(OC)c3)ccc2c1=O | 1.93% (inactive)
CCOC(=O)CN(Cc1ccc(OC)c(OC)c1)S(=O)(=O)c1ccc(OC)cc1 | 6.28% (inactive)
CCNC(=O)N1CCNC(=O)C1CC(=O)Nc1ccc(C(=O)OCC)cc1 (centres undefined) | -0.73% (inactive)
CCc1cccc(C)c1N(C(=O)Cn1c(CO)nc2ccccc21)C(C)COC (centres undefined) | 20.8% (inactive)
COC(=O)c1cccc(N(C(=O)c2ccco2)C(C(=O)NC2CCCC2)c2ccco2)c1 (centres undefined) | -11.4% (inactive)
COC(=O)C1=C(C)Nc2ncnn2C1c1cccnc1 (centres undefined) | -8.85% (inactive)
COc1cc(S(=O)(=O)N(Cc2cccs2)C2CC2)ccc1-n1cnnn1 | 6.31% (inactive)
O=c1c2ccccc2nc(N/N=C/c2ccccc2)n1O | 6.82% (inactive)
Cc1nc(NNC(=O)c2ccccc2)cc(-c2ccccc2)n1 | -2.36% (inactive)
COCCn1c(C)cc(C2=NNC(=Nc3ccc(F)cc3)SC2)c1C | -6.11% (inactive)
CC(=O)c1c(C)[nH]c(C(=O)NCc2ccc(C)cc2)c1C | 4.49% (inactive)
O=C(COc1ccc(Cl)cc1)Nc1ccccc1CO | 2.06% (inactive)
Cc1ccnc(NC(=O)c2ccc(NC(=O)c3ccco3)cc2)c1 | 1.44% (inactive)
O=C1C=C(NCCNc2c(F)c(F)c(CO)c(F)c2F)CCC1 | -9.07% (inactive)
COC(=O)c1cccc(-n2[nH]nnc2=S)c1 | 8.73% (inactive)
COC(=O)Nc1ccc(S(=O)(=O)N2CCN(CCN3C(=O)C4C5C=CC(C5)C4C3=O)CC2)cc1 (centres undefined) | 7.92% (inactive)
Cc1cc(=O)oc(C)c1C(=O)N1CCCCC1 | 32.7% (inactive)
CC(C)NC(=O)CSc1ccccc1C(=O)NCc1ccc2c(c1)OCO2 | 6.02% (inactive)
N#C/C(=C(\O)CCl)c1nnc2n1CCCCC2 | -2.88% (inactive)

Compound | inhibition
O=C(CCCn1c(SCC(=O)c2ccccc2)nc2ccccc2c1=O)NCC1CCCO1 (centres undefined) | 7.29% (inactive)
O=C(COc1ccc(Cl)cc1)NCCSc1ccccc1 | 6.47% (inactive)
Cc1ccc(C(=O)N2CCN(C3CCCCC3)CC2)s1 | -2.79% (inactive)
COc1ccc(C)cc1NC(=O)CCS(=O)(=O)c1cccc2nonc12 | 24.9% (inactive)
CCn1c(CC(=O)Nc2ccc(C)cc2)nnc1SCC(=O)Nc1nc(C)cs1 | 0.06% (inactive)
C=CCC(NCc1ccco1)c1ccc(OC)cc1 (centres undefined) | 4.05% (inactive)
CCCOc1ccc(C2NC(=O)NC(c3ccccc3)=C2C(C)=O)cc1OCC (centres undefined) | -6.35% (inactive)
O=C(NC1CCCCC1)c1ccc(CNc2c(N3CCOCC3)c(=O)c2=O)cc1 | -0.69% (inactive)
CC(=O)Nc1ccccc1OC(=O)N1CCOCC1 | -4.74% (inactive)
Oc1ccccc1CNc1ncc(Br)cc1Br | -10.8% (inactive)
O=C(CN1CCCCCC1)N1c2ccccc2Sc2ccc(C(F)(F)F)cc21 | 2.04% (inactive)
S=c1nccc(-c2cc(Cl)sc2Cl)[nH]1 | 3.11% (inactive)
Cc1ccccc1N1CCN(CCCOc2ccc3c(C)cc(=O)oc3c2)CC1 | 3.75% (inactive)
CSc1ccccc1NC(=O)c1cc(C2CC2)on1 | 5.92% (inactive)
CC1CCC2(CC1)NC(=O)N(CC(=O)c1cccn1C)C2=O (centres undefined) | -10.7% (inactive)
Cc1cc(C)n(C(=O)CCNC(=O)c2ccccc2Cl)n1 | -5.37% (inactive)
Cc1ccc(OCC(=O)N/N=C\c2ccco2)c(C)c1 | 8.22% (inactive)
O=C(CCc1ccccc1)NCc1cccnc1 | 23.1% (inactive)
Cc1ccc(CNC(=O)C2CCCN2C(=O)NCc2ccccc2)cc1 (centres undefined) | 26.7% (inactive)
COC(=O)CNS(=O)(=O)c1ccc(OC)cc1 | 0.19% (inactive)
Cc1cccc(C)c1NC(=O)CCCSc1nnc(-c2ccco2)n1-c1ccccc1 | -0.71% (inactive)
CC(C)(C)Oc1ncc(Br)c(OC(C)(C)C)n1 | -4.12% (inactive)
CCN1CC=C2C(C#N)=C(N)C(C#N)(C#N)[C@H](c3ccoc3)[C@H]2C1 | 1.2% (inactive)
COc1ccc(N/N=C2/CCCCC2=O)cc1 | 19.4% (inactive)
CC(C)C(=O)Nc1nnc(Sc2ccc(N(C)C)cc2)s1 | -3.42% (inactive)

Compound | inhibition
Cc1cc(C)cc(OCc2nnc(SCC(=O)OC3CCCCC3)o2)c1 | 2.82% (inactive)
CCc1ccc(CNC(=O)CCc2nc(-c3cccs3)no2)cc1 | 5.18% (inactive)
O=C(Nc1ccc(S(=O)(=O)N2CCc3ccccc3C2)cc1)c1ccccc1 | 4.52% (inactive)
CCC(=O)NC(Nc1nc2ccc(C)cc2s1)(C(=O)OC)C(F)(F)F (centres undefined) | 0.39% (inactive)
COc1ccc(-c2cc3nc(C)c(CCC(=O)NC(C)CCc4ccco4)c(C)n3n2)c(OC)c1 (centres undefined) | 0.38% (inactive)
CCOc1cccc(NC(=O)Cn2nc(-c3ccc4c(c3)OCCO4)ccc2=O)c1 | -4.23% (inactive)
COc1ccc(-c2cc(C)nc3nc(N)nn23)cc1 | -7.55% (inactive)
CC1(C)CC(=O)NC=C(c2ccccc2)C1 | 2.57% (inactive)
Nc1nc(SCc2ccccc2Cl)n[nH]1 | -1.35% (inactive)
N#Cc1c(N)nc2c3c(sc(=N)c2c1N)NC(=O)CC3c1ccccc1Cl (centres undefined) | 40.9% (active)
CC(=O)OC(C(=O)NCCc1ccccc1)c1cccnc1 (centres undefined) | 4.94% (inactive)
CCCCSc1[nH]c(=O)c(C(=O)OCC)cc1C#N | -3.65% (inactive)
CCCC(C(=O)NCc1ccco1)N(C(=O)CNS(=O)(=O)c1ccccc1)C1CCCC1 (centres undefined) | -1.8% (inactive)
Cc1ccc(CNC(=O)CCNS(=O)(=O)c2cccc3nonc23)cc1 | -10.4% (inactive)
O=P(c1ccc2c(c1)OCCO2)(N1CCOCC1)N1CCOCC1 | 2.3% (inactive)
Cc1ccc(OCC(=O)Nn2cnc3ccccc32)cc1 | 13.2% (inactive)
CCOC(=O)c1ccc(COC(=O)CCc2nc(-c3ccccc3)c(-c3ccccc3)o2)cc1 | -0.92% (inactive)
CC(=O)Nc1cccc(Oc2cc(C#N)c(C#N)cc2N2CCOCC2)c1 | 2.12% (inactive)
O=C(CCN1c2ccccc2Sc2ccccc21)Nc1ccccc1 | -11.6% (inactive)
CN(C)CCNC(=O)C(C(=O)c1ccccc1)n1ccccc1=O (centres undefined) | -0.81% (inactive)
Cc1cccc(N2CCN(S(=O)(=O)c3ccc4[nH]c(=O)c(=O)[nH]c4c3)CC2C)c1 (centres undefined) | -6.46% (inactive)
COc1ccccc1NC(=O)C1CCCN(c2cc(C)nc3ncnn23)C1 (centres undefined) | -7.53% (inactive)
O=C(Cc1c(F)cccc1Cl)N1CCN(C(=O)c2ccco2)CC1 | 2.75% (inactive)
COc1ccc(Cl)cc1C(=O)Nc1ccc(N(C)C(C)=O)cc1 | 13.5% (inactive)
